# Records with an inconclusive call do not appear. A call without a number means that no potency is given here. Activity calls are given as the source filed them. The call rests on the fitted dose curve; in most records, active means well fitted cell-killing curve with a large enough effect in the repeat runs; inconclusive means weak or mixed curves, or effect the other way; inactive means flat fitted curve, though single readings scatter.
# Test: qHTS assay to identify small molecule antagonists of the estrogen receptor alpha (ER-alpha) signaling pathway using the BG1 cell line in the presence of 0.1 nM 17-beta-estradiol - cell viability counter screen (AID 1259241); further: nearly all actives have a fitted effect of over 40% in size
# Conditions: VM7Luc4E2 (BG1) viability, CellTiter-Fluor protease, 22 h, 0.1 nM estradiol agonist added; series mostly up to 92.4 µM
# Description: National Center for Advancing Translational Sciences [NCATS]
# NIH Chemical Genomics Center [NCGC]
# U.S. Environmental Protection Agency [EPA]
# National Institutes of Environmental Health Sciences [NIEHS]
# National Toxicology Program [NTP]
# U.S. Food and Drug Administration [FDA]
# Estrogen receptor (ER), a member of the nuclear hormone receptor plays an important role in development, metabolic homeostasis and reproduction. Two subtypes of ER, ER-alpha and ER-beta, have similar expression patterns with some uniqueness in both types. Endocrine disrupting chemicals (EDCs) and their interactions with steroid hormone receptors like ER causes disruption of normal endocrine function. Therefore, it is important to understand the effect of environmental chemicals in ER signaling pathway. For identifying ER antagonists, VM7Luc4E2 cell line was used to screen against Tox21 compound libraries.
# VM7Luc4E2 cell line (provided by Denison MS, University of California) endogenously express full-length ER-alpha and is stably transfected with a plasmid containing four estrogen responsive elements (ERE) upstream of a luciferase reporter gene. The current screening for identification of ER-alpha inhibitors against Tox21 compound libraries used lower concentration (0.1 nM) of 17beta-Estradiol as a stimulator. The cytotoxicity of the Tox21 compound libraries against VM7Luc4E2 cell line was tested by measuring live-cell protease activity using CellTiter-Fluor assay in the same wells.
# Tox21 Assay Protocol Summary:
# VM7Luc4E2 cells were cultured in phenol red free assay medium containing 10% charcoal stripped FBS for 5 days prior to the assay. The cells were dispensed at 4,000 cells/well in 4 uL of assay medium into white wall/solid-bottom 1536-well plates (Corning Life Sciences, Corning, NY) using a Multidrop Combi (ThermoFisher Scientific, Waltham, MA) dispenser. After the assay plates were incubated at 37C and 5% CO2 for 24 hr, 23 nL of compounds dissolved in DMSO, positive controls or DMSO only was transferred to the assay plates by a Pintool station (Kalypsys, San Diego, CA). The transfer of compounds was followed by the addition of 1 uL of 0.1 nM (final concentration) agonist (17beta-Estradiol)/assay medium using a Flying Reagent Dispenser (FRD, Aurora Discovery, San Diego, CA). The plates were incubated at 37C and 5% CO2 for 22 hr. For cytotoxicity assay, 1 uL of CellTiter-Fluor reagent (Promega Corporation, Madison, WI) was added to each well using the FRD and after 30 min incubation at 37C and 5% CO2, The fluorescence intensity was measured using ViewLux plate reader (PerkinElmer, Shelton, CT).
SMILES,Potency,"activity change, negative = cytotoxicity"
Nc1nc(N)c(-c2ccccc2)s1,inactive,
CNS(=O)(=O)Cc1ccc2[nH]cc(CCN(C)C)c2c1,inactive,
C1CCC2OC2C1 (stereo not given),inactive,
C[C@H](CCC(=O)O)[C@H]1CC[C@H]2[C@@H]3[C@H](O)C[C@@H]4C[C@H](O)CC[C@]4(C)[C@H]3CC[C@]12C,inactive,
Cc1ccccc1N=Nc1ccc(N=Nc2c(O)ccc3ccccc23)c(C)c1,inactive,
O=C1[C@H](CC[C@H](O)c2ccc(F)cc2)[C@@H](c2ccc(O)cc2)N1c1ccc(F)cc1,inactive,
CCN(CC)CCOc1ccc2c(c1)C(=O)c1cc(OCCN(CC)CC)ccc1-2,inactive,
O=C(Nc1ccccc1)OCC(CN1CCCCC1)OC(=O)Nc1ccccc1 (stereo not given),inactive,
CC(=O)OC/C=C/c1ccccc1,inactive,
CCOC(=S)SSC(=S)OCC,inactive,
Nc1cnn([C@@H]2O[C@H](CO)[C@@H](O)[C@H]2O)c(=O)n1,inactive,
CC(CN)CCCN (stereo not given),inactive,
CC1(C)[C@H]2CC[C@]1(C)[C@H](O)C2,inactive,
CC(=O)SCc1ccco1,inactive,
CCCCCC(CO)CCC (stereo not given),inactive,
CC(=O)[C@@]1(O)CC[C@H]2[C@@H]3C[C@H](C)C4=CC(=O)CC[C@]4(C)[C@H]3CC[C@@]21C,inactive,
C=C(C)C(=O)OCCOc1ccccc1,inactive,
CC(=O)c1c(C)c([N+](=O)[O-])c(C(C)(C)C)c([N+](=O)[O-])c1C,inactive,
CCCCCCCCN(C)C,inactive,
C=CCCCCCC,inactive,

SMILES,Potency,"activity change, negative = cytotoxicity"
Cn1c(NCCN(CCO)CCCc2ccc([N+](=O)[O-])cc2)cc(=O)n(C)c1=O,inactive,
O=c1c2ccccc2nnn1CCl,inactive,
CCN(CC)C(C)=O,inactive,
COc1ccc([C@@H]2Sc3ccccc3N(CCN(C)C)C(=O)[C@@H]2OC(C)=O)cc1,inactive,
Oc1ccc(C(O)CNCCCCCCNCC(O)c2ccc(O)c(O)c2)cc1O (stereo not given),inactive,
CCN(CCO)CCCC(C)Nc1ccnc2cc(Cl)ccc12 (stereo not given),,-6.05% [at 8.39 µM] (inactive)
Cc1ccc(C(N)=O)cc1N,inactive,
CN(C(=O)CCCOc1ccc2[nH]c(=O)ccc2c1)C1CCCCC1,inactive,
CCCCCCCCC(CO)CCCCCC (stereo not given),inactive,
CCCCCCCCCC(=O)OCC,inactive,
CC(C)c1ccc2c(C(C)C)cc(C(C)C)c(S(=O)(=O)O)c2c1,inactive,
CC1CCc2cc(F)cc3c(=O)c(C(=O)O)cn1c23 (stereo not given),inactive,
Cc1c(Cn2ccnc2)c2ccccc2n1CCC(=O)O,inactive,
Cn1sccc1=O,inactive,
CC(C)c1cccc(C(C)C)c1NC(=O)NS(=O)(=O)c1cc(C(C)(C)O)co1,inactive,
O=C1CCCCCO1,inactive,
Cn1c(=O)c2c(ncn2CC(O)CO)n(C)c1=O (stereo not given),inactive,
CC(C)(C)C1CCCCC1O (stereo not given),inactive,
CC(C)NCC(O)c1cc(O)cc(O)c1 (stereo not given),inactive,
CCCCc1cc2ccccc2c(OCCN(C)C)n1,inactive,

# From PubChem BioAssay (Tox21)
